Potency and affinity values are given separately.
Tests used:
Staphylococcus aureus = settings: Concentration 32 ug.mL-1; ASSAY_TEST Inhibition of Bacterial Growth; detection method Absorption (OD600); MEDIA CAMHB; plate type 384well; NBS; CORNING #3640; time 18 hr
Escherichia coli = settings: Concentration 32 ug.mL-1; ASSAY_TEST Inhibition of Bacterial Growth; detection method Absorption (OD600); MEDIA CAMHB; plate type 384well; NBS; CORNING #3640; time 18 hr

| Compound | Inhibition (Staphylococcus aureus) | Inhibition (Escherichia coli) |
| --- | --- | --- |
| CSC1=NC(=Cc2cn(C(c3ccccc3)(c3ccccc3)c3ccccc3)c3ccccc23)C(=O)N1C | -1.08% | 9.28% |
| N#CC1=C(N)Oc2ccc3ccccc3c2C1c1cccc([N+](=O)[O-])c1 (stereo not given) | 31.47% | -6.29% |
| NC(=O)c1cc2cc(OCc3ccccc3)ccc2[nH]1 | 21.34% | -8.75% |
| CCOC(N)=CC#N | -2.54% | 11.63% |
| COC1=C(C#N)C(c2ccccc2)C(C=O)=C(Cl)N1 (stereo not given) | 40.42% | -6.81% |
| CC(C)C(=O)N/N=C/c1c[nH]c2ccccc12 | 10.48% | 9.69% |
| COc1ccc2cc(C3C4=C(CC(C)(C)CC4=O)Oc4nc5c(c(N)c43)CCCC5)c(Cl)nc2c1 (stereo not given) | 25.96% | 20.91% |
| C#CCN(C)Cc1cc2cc(OCc3ccccc3)ccc2n1C.O=C(O)C(=O)O | 41.66% | -11.51% |
| C#CCNc1nc(NCCCC2CCN(Cc3ccccc3)CC2)c(C#N)cc1C#N.Cl | -16.88% | -13.89% |
| N#Cc1ccc(Br)cc1N | 4.6% | 16.76% |
| O=C1OC(c2ccc([N+](=O)[O-])cc2)=NC1=Cc1ccccc1 | 12.67% | 13.11% |
| O=C(N/N=C/Cc1ccccc1)c1cc2ccccc2n1Cc1ccccc1 | 8.78% | 7.44% |
| O=C(N[C@H]1CC[C@H](O)CC1)c1ccccc1 | 23.34% | -10.8% |
| Cc1ccc2nc(Cl)c(/C=N/OCc3ccccc3)cc2c1 | 31.42% | 20.1% |
| CC(=O)n1cc(/C=C2\N=C(c3ccccc3)OC2=O)c2ccccc21 | 15.78% | 15.77% |
| CCCC(C)NNC(=O)Cc1c[nH]c2ccccc12 (stereo not given) | 1.02% | -9.25% |
| C#CCNc1nc(NCC#C)c(C#N)cc1C#N | -5.55% | -10.16% |
| N#C[C@]1(Br)C(=N)Oc2ccc3ccccc3c2[C@@H]1c1ccc([N+](=O)[O-])cc1 | 26.21% | 11.8% |

| Compound | Inhibition (Staphylococcus aureus) | Inhibition (Escherichia coli) |
| --- | --- | --- |
| Br.C#CCNCC | 25.79% | 18.7% |
| COc1cc(CCC(N)=O)ccc1O | 8.5% | 5.11% |
| CNCc1cc2ccccc2n1C.Cl | 7.33% | 3.85% |
| CC(=O)NC(=Cc1ccccc1)C(=O)O | 13.69% | 10.22% |
| CCCCCCC(C)NNC(=O)c1cc2ccccc2[nH]1 (stereo not given) | -0.84% | 6.64% |
| O=C(Cc1c[nH]c2ccccc12)NNCCc1ccccc1 | 4.22% | 5.19% |
| CN(C)c1cccc(C(=O)c2cccc(N(C)C)c2)c1 | 23.31% | 7.89% |
| O=C(N/N=C/c1ccc(Cl)cc1)c1cc2ccccc2[nH]1 | 1.43% | 20.07% |
| CNCc1cc2cc(OCc3ccccc3)ccc2n1C.Cl | 43.08% | 3.38% |
| Cc1ccc2nc(Cl)c(/C=N/N)cc2c1 | 28.8% | 25.39% |
| N#Cc1cc(C#N)c(N2CCC(Cc3ccccc3)CC2)nc1N | -2.68% | -8.44% |
| Cc1ccc(S(=O)(=O)N[C@H]2CC[C@H](O)CC2)cc1 | 22.82% | -6.91% |
| COC(=O)C1CCN(Cc2ccccc2)CC1 | 27.51% | 11.49% |
| Cc1ccc(C2c3c(Cl)nnnc3Oc3ccc4ccccc4c32)cc1 (stereo not given) | 36.97% | 16.16% |
| C#CCN(C)c1ncc(C#N)c(N)n1 | 39.34% | -4.49% |
| CCOC(=O)c1cc2c(N)c3c(nc2nc1C)CCCC3 | 8.67% | -8.78% |
| Cn1c(CNNC(=O)Cc2cccc3ccccc23)cc2ccccc21 | -5.85% | -4.9% |

Source: ChEMBL document CHEMBL4513135, “CO-ADD screening of IQOG CSIS (Spain) compounds”
